# Assay results: PubChem BioAssay (NCATS)
# Results filed as inconclusive are left out. Calls of active or inactive are those of the source. Unless noted, calls come from the whole dose curve; as a rule, active = well fitted curve in the direction sought with a large enough effect; inconclusive = small, poorly fitted or top-dose-only effect, or another doubt; inactive = no such curve, though single readings can be large; an effect the other way counts as inactive or inconclusive.
# How the values were obtained:
# [1] = qHTS drug screen for cell cycle checkpoint inhibitors in PARPi-resistant BRCA-mutant ovarian cancer cell lines. (AID 1963452; calls by dose curve; note: potency is the fitted concentration of half-maximal effect); conditions: PEO1/OlaR viability, CellTiter-Glo luminescence, 96 h; for Z-AUC: stronger effect = lower value
# Procedure, shortened: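 PEO1, PEO4 and PEO1/OlaR ovarian cancer cells, 600 per well, exposed 96 h at 37C to a dilution series. Viability read by CellTiter-Glo luminescence, normalized to DMSO and empty wells; activity summarized as Z-AUC.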
# [2] = target: Cytochrome P450 2C19 (Homo sapiens) (UniProt P33261); experiment: qHTS for inhibitors of CYP2C19 against the NCATS DSHEA and TCM libraries (AID 1919974); conditions: CYP2C19 enzyme inhibition, luminescence qHTS; series mostly up to 18.8 µM;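 note: luminescence from luciferin released by CYP2C19 oxidation of a pro-luciferin substrate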; note: potency is the fitted concentration of half-maximal effect
# Cytochrome P450 2C19 (Homo sapiens), sequence (P33261 whole entry, looked up, canonical isoform): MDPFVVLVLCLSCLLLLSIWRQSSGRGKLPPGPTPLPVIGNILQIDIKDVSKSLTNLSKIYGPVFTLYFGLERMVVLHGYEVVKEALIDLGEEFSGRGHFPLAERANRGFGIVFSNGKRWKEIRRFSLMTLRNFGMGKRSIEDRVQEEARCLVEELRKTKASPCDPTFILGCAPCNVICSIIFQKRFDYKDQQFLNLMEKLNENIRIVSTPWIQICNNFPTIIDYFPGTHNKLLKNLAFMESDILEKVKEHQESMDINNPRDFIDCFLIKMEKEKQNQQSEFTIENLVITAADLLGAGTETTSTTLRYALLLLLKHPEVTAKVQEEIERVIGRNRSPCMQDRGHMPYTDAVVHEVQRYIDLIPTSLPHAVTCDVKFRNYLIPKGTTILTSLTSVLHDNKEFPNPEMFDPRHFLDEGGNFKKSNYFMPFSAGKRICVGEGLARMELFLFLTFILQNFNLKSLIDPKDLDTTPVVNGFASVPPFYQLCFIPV
# Procedure, shortened: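 Isoform-specific enzyme and substrate levels; enzyme-free wells as background. Reaction: 1x NADPH regenerating system, 30-45 min, room temperature, shielded from light; luminescent detection reagent added, 30 min.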
# [3] = KB-3-1 P-gp reporter qHTS against the NCATS DSHEA and TCM libraries (AID 1919975); conditions: KB-3-1 parental cells, CellTiter-Glo luminescence viability, 72 h; series mostly up to 14.4 µM; note: 0% is about no effect
# Procedure, shortened: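 CellTiter-Glo luminescence viability readout; KB-3-1 parental cells, 500/well, attached ~4 h, then compound for ~72 h, 37C, 5% CO2. Bortezomib intraplate control.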
# [4] = target: Cytochrome P450 1A2 (Homo sapiens) (UniProt P05177); experiment: qHTS for inhibitors of CYPIA2 against the NCATS DSHEA and TCM libraries (AID 1919976); conditions: recombinant CYP1A2 enzyme activity, luminescence; series mostly up to 20.3 µM; note: potency is the fitted concentration of half-maximal effect
# Cytochrome P450 1A2 (Homo sapiens), sequence (P05177 whole entry, looked up): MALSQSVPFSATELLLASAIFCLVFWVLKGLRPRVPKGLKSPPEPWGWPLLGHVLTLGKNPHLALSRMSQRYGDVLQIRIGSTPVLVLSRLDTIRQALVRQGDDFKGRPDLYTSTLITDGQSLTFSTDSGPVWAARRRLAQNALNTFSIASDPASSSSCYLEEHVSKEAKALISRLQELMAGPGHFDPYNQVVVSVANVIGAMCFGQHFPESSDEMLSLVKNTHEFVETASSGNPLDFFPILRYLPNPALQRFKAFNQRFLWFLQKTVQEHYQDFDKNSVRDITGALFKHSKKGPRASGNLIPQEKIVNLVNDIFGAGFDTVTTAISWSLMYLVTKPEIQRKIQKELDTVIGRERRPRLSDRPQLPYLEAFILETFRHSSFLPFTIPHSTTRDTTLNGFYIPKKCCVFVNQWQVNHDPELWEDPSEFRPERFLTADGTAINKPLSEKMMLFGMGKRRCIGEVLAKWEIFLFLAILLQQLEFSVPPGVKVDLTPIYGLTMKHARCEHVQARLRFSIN
# Procedure, shortened: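 Furafylline served as the plate control. Compounds met CYP1A2 and pro-luciferin substrate 15 min before NADPH regeneration solution (1x) was added; after 30-45 min at RT, P450-Glo reagent was added for 30 min and luminescence was measured.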
# [5] = qHTS Counterscreen for compound interference against the NCATS DSHEA and TCM libraries (AID 1919978); conditions: firefly luciferase detection reagent interference, luminescence;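 note: compounds preincubated with 1 µM D-luciferin or buffer before detection reagent; % of control where 0% means no effect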
# Procedure, shortened: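 Luminescence counterscreen for detection-kit interference: compounds at 19.5 nM–39.8 uM final, 15 min RT with 1 uM D-luciferin or buffer only; detection reagent added, 30 min RT, then read.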
# [6] = Dual reporter qHTS for agonist of Pregnane X Receptor (hPXR) against the NCATS DSHEA and TCM libraries: Fluorescence readout (AID 1920058); conditions: PXR dual reporter cells; series mostly up to 22 µM; note: 0% is about no effect
# Procedure, shortened: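 In this qHTS counter-read, reporter-bearing HepG2 cells in charcoal-stripped serum received substances for approximately 24 h before viability was assessed fluorometrically with CellTiter-Fluor.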
# [7] = target: Nuclear receptor subfamily 1 group I member 2 (Homo sapiens) (UniProt O75469); experiment: Dual reporter qHTS for agonist of Pregnane X Receptor (hPXR) against the NCATS DSHEA and TCM libraries: Luminescence readout (AID 1920059); conditions: hPXR dual reporter cells, luciferase luminescence agonist; series mostly up to 22 µM; note: 0% is about no effect
# Nuclear receptor subfamily 1 group I member 2 (Homo sapiens), sequence (O75469 whole entry, looked up): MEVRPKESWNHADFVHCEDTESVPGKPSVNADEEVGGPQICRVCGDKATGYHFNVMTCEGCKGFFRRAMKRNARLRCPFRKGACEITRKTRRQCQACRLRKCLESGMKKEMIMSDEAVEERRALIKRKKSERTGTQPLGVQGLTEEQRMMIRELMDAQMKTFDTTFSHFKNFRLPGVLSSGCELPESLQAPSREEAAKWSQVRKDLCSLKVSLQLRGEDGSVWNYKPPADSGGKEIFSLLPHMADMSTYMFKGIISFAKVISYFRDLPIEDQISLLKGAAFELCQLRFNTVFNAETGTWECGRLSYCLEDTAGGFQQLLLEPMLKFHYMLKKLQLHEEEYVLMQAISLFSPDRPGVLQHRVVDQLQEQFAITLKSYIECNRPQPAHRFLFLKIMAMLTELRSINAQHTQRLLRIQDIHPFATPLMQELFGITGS
# Procedure, shortened: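 Luminescent PXR reporter read (ONE-Glo) after a CellTiter-Fluor viability read, following 24 h, 37C treatment of HepG2 cells stably carrying hPXR-Luc.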
# [8] = target: Nuclear receptor subfamily 1 group I member 2 (Homo sapiens) (UniProt O75469); experiment: Dual reporter qHTS for antagonist of Pregnane X Receptor (hPXR) against the NCATS DSHEA and TCM libraries: Luminescence Readout (AID 1920060); conditions: hPXR dual reporter cells, luciferase luminescence, antagonist mode; series mostly up to 22 µM;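 note: HepG2 cells carrying hPXR luciferase reporter stimulated with rifampicin at 2 µM; 0% is about no effect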
# From the text: Assay Development and Screening Technology Laboratory (ADST)
# National Center for Advancing Translational Sciences (NCATS), Rockville, MD
# National Institute of Health (NIH), Bethesda, Maryland
# Dietary Supplements and Natural Products have minor oversight of their safety and efficacy. We assembled a collection of Dietary Supplements and Natural Products (DSNP) as well as Traditional Chinese Medicinal (TCM) Plant extracts, which were screened against an in vitro panel of assays, including a liver cytochrome p450 enzyme panel, CAR/PXR signaling pathways, and P-gp transporter assays, to assess their activity. This pipeline facilitated the interrogation of Natural Product-Drug Interaction (NaPDI) through prominent metabolizing pathways. In addition, we compared the activity profiles of the DSNP/TCM substances with those of an approved drug collection. Many of the approved drugs have well-annotated mechanisms of action (MOA) while the MOAs for most of the DSNP and TCM samples remain unknown. Based on the premise that compounds with similar activity profiles tend to share similar targets or MOA, we clustered the library activity profiles to identify overlap with the NCATS Pharmaceutical Collection to predict the MOAs of the DSNP/TCM substances. Overall, we highlight four significant bioactivity profiles (measured by p-values) as examples of this prediction. To assess broad cytotoxicity, we employed screening against a HepG2 cell line. In addition, transporter-mediated drug interactions are utilized in the characterization of DDIs using a P-glycoprotein (P-gp) assays. To profile potential P-gp activity, a differential cell viability was measured against two cell lines: a parental KB-3-1 human cervical adenocarcinoma cell line and the drug-resistant subline KB-8-5-11 that overexpresses P-gp.
# To this end, we profiled both collections for potential CAR and/or PXR activity, employing a previously published 1536-well qHTS assay.
# [1] Lee TD, et al. A High-Throughput Screen of a Library of Therapeutics Identifies Cytotoxic Substrates of P-glycoprotein. Mol Pharmacol. Nov 2019;96(5):629-640. doi:10.1124/mol.119.115964
# For PXR luciferase reporter gene assays, we used hPXR-LucHepG2cells provided by Dr. Taosheng Chen (Department of Chemical Biology and Therapeutics, St. Jude Children's Research Hospital). Cells were cultured in EMEM supplemented with 10% fetal bovine serum, 100U/mL penicillin and 100ug/mL streptomycin, and 500ug/mL of geneticin.
# PROTOCOL TABLE (as described by Inglese J, Shamu CE and Guy RK. 2007)
# SEQUENCE No. (e.g., 1, 2, 3, etc.); PARAMETER (e.g., Cells, Incubation, Reagent, etc.); VALUE; DESCRIPTION.
# 1; Cells; 5 uL; hPXR-LucHepG2; white solid-bottom Greiner plate.
# 2; Incubation; 5h; 37C, 95% humidity, 5% CO2
# 3; Compounds and control; 23 nL; Kalypsis pintool (Wako USA).
# 4; Reagent; 1uL; rifampicin (RIF) in the antagonist mode.
# 6; Reagent; 1 uL; CellTiter-Fluor detection reagent.
# 7; Incubation; 1 hr; 37C, 5% CO2.
# 8; Read; Fluorescence; ViewLux plate reader.
# 9; Reagent; 4 uL; ONE-Glo Luciferase detection reagent.
# 10; Incubation; 30 min; room temperature.
# 11; Read; Luminescence; ViewLux plate reader.
# NOTES (numbers refer to Sequence numbers above)
# 1. Briefly, 5uL of hPXR-LucHepG2 cells in phenol red-free DMEM containing 5% charcoal-stripped FBS, 1 mM sodium pyruvate (Invitrogen), 2 mM L-glutamine (Invitrogen), and 100 U/mL penicillin and 100ug/mL streptomycin were dispensed using a BioRAPTR FRD at 4 x 10^5cells/mL (2000cells/well) in tissue culture-treated 1536-well white assay plates (GreinerBio-One).
# 2. Plates were incubated for 5h at 37C, 95% humidity, and 5% CO2 to allow for cell attachment.
# 3. Compounds (final concentration for most substances ranged from 15.6 nM to 45.9uM), positive SPA70 (final concentration range of 2.8 nM to 92uM for the antagonist mode), and cytotoxicity control tetraoctyl ammonium bromide (final concentration of 92uM) were transferred (23 nL) via pintool (Wako Automation).
# 4-5. […]
# [9] = Dual reporter qHTS for antagonist of Pregnane X Receptor (hPXR) against the NCATS DSHEA and TCM libraries: Fluorescence Readout (AID 1920061); conditions: PXR dual reporter cells, antagonist mode; series mostly up to 22 µM; note: 0% is about no effect
# Procedure, shortened: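 In antagonist mode, 2 uM rifampicin was added to hPXR-Luc HepG2 cells alongside test substances, incubated 24 h at 37 C; luminescence gave reporter activity, and CellTiter-Fluor fluorescence (405/540 nm) gave viability.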
# [10] = measured here: PEO1 parental Z-AUC
structure (smiles),measurement,setting,value
CC1=C(CO)C(=O)O[C@@H]([C@@H](C)[C@H]2CC[C@H]3[C@@H]4C[C@H]5O[C@]56[C@@H](O)C=CC(=O)[C@]6(C)[C@H]4CC[C@]23C)C1,Z-AUC,[1],-1.4 (inactive)
same,Z-AUC,[1]; [10],-1.83
same,Z-AUC,[1]; measured here: PEO4 Z-AUC,-1.49
O=C(O)c1ccc(CN2CCC(CN[C@@H]3C[C@H]3c3ccccc3)CC2)cc1,Z-AUC,[1],-0.0301 (inactive)
same,Z-AUC,[1]; [10],1.03
same,Z-AUC,[1]; measured here: PEO4 Z-AUC,0.899
CC1CC[C@]2(C(=O)O)CC[C@]3(C(=O)O)C(=CCC4[C@@]5(C)CC[C@H](OC6OC(C)C(O)C(OC7OC(CO)C(O)C(O)C7O)C6O)C(C)(C)C5CC[C@]43C)C2C1C (stereo partly specified),Potency,[2],inactive
same,outcome,[3],inactive
same,Potency,[4],inactive
same,max response,[5],-1.38% (inactive)
same,outcome,[6],inactive
same,outcome,[7],inactive
same,outcome,[8],inactive
same,outcome,[9],inactive
COc1cc2ncnc(Nc3ccc(F)c(Cl)c3)c2cc1NC(=O)/C=C/CN1CCCCC1,Potency,[1],6.92 µM (active)
same,Z-AUC,[1]; [10],-1.17
same,Z-AUC,[1]; measured here: PEO4 Z-AUC,-1.24
COc1ncc(Nc2ncc([C@H](C)N3CCN(S(C)(=O)=O)CC3)cc2-c2nc(C)nc(N)n2)cc1F,Z-AUC,[1],-0.261 (inactive)
same,Z-AUC,[1]; [10],-0.0225
same,Z-AUC,[1]; measured here: PEO4 Z-AUC,-0.164
Cc1ccc([N+](=O)[O-])cc1S(=O)(=O)N(C)/N=C/c1cnc2ccc(Br)cn12,Z-AUC,[1],-2.4 (inactive)
same,Z-AUC,[1]; [10],-2.53
same,Z-AUC,[1]; measured here: PEO4 Z-AUC,-2.56
CC(C)=CCC(O)/C(C)=C/CO[C@@H]1O[C@H](CO)[C@@H](O)[C@H](O)[C@H]1O (stereo partly specified),Potency,[2],2.51 µM (active)
same,outcome,[3],inactive
same,Potency,[4],3.55 µM (active)
same,max response,[5],-4.77% (inactive)
same,outcome,[6],inactive
same,outcome,[7],inactive
same,outcome,[8],inactive
same,outcome,[9],inactive
CC[C@H](NC(=O)[C@H](CS(=O)(=O)CC1CC1)N[C@@H](c1ccc(F)cc1)C(F)(F)F)C(=O)C(=O)NC1CC1,Z-AUC,[1],0.263 (inactive)
same,Z-AUC,[1]; [10],1.63
same,Z-AUC,[1]; measured here: PEO4 Z-AUC,1.51
NC(=O)[C@H]1CCS[C@@H]2C[C@]3(CCCN3C(=O)Cc3ccc(NC(=O)COc4ccc(Cl)cc4Cl)cc3)C(=O)N12,Z-AUC,[1],-0.482 (inactive)
same,Z-AUC,[1]; [10],0.014
same,Z-AUC,[1]; measured here: PEO4 Z-AUC,0.0247
C#CC[C@H](c1nc2cc(Cl)ccc2c(=O)n1Nc1ccccc1)N(CCCN)C(=O)c1cccc(Cl)c1F,Potency,[1],1.23 µM (active)
same,Z-AUC,[1]; [10],-1.73
same,Z-AUC,[1]; measured here: PEO4 Z-AUC,-1.5
COC(=O)N[C@@H](C)CNc1nccc(-c2cn(C(C)C)nc2-c2cc(Cl)cc(NS(C)(=O)=O)c2F)n1,Z-AUC,[1],-0.294 (inactive)
same,Z-AUC,[1]; [10],-0.151
same,Z-AUC,[1]; measured here: PEO4 Z-AUC,-0.157
Cc1cnc(Nc2ccc(F)cc2Cl)nc1-c1c[nH]c(C(=O)NC(CO)c2cccc(Cl)c2)c1 (stereo unspecified),Z-AUC,[1],-0.685 (inactive)
same,Z-AUC,[1]; [10],-0.607
same,Z-AUC,[1]; measured here: PEO4 Z-AUC,-0.952
